Test [1] deals with Vero E6 infected with SARS-CoV-2. The experiment in a line: morphology score (similarity to uninfected cells); higher = more like uninfected cells. Particulars: 24 h.
For test [2] the test system is unchanged. Kind of test: SARS-CoV-2 infection rate relative to infected DMSO; higher = more infection, active = 60 or less. Conditions: 24 h.

This passage reports morphology score and SARS-CoV-2 infection rate results from the supplement of paper PMC13380429.

For `O=c1[nH]c(=O)n([C@H]2C[C@H](O)[C@@H](CO)O2)cc1/C=C/Br` [brivudine] (10 µM), the morphology score in test [1] was found to be 0.0102. Further, the SARS-CoV-2 infection rate in test [2] was 108% (inactive).

`CCOC(=O)NNc1nncc2ccccc12` [todralazine] (10 µM): the morphology score in test [1] was 0.0897. Besides, the SARS-CoV-2 infection rate in test [2] is 106% (inactive).

For the compound `Clc1ccc(CO/N=C(\Cn2ccnc2)c2ccc(Cl)cc2Cl)c(Cl)c1` [oxiconazole] (10 µM), in test [1], the morphology score was -0.0771. Besides, the SARS-CoV-2 infection rate in test [2] is 114% (inactive).

As for `COc1cc2c(cc1OC)[C@@H]1Cc3ccc(OC)c(OC)c3CN1CC2` [rotundine] (10 µM), the morphology score in test [1] came out at 0.0444. In addition, the SARS-CoV-2 infection rate in test [2] was 110% (inactive).

In test [1], `O=C(O)CNC(=O)C(CS)Cc1ccccc1` (stereo not given) [thiorphan] (10 µM) displayed a morphology score of 0.106. Moreover, the SARS-CoV-2 infection rate in test [2] is 98.5% (inactive).

Take `CN(C)Cc1ccc(-c2nc3cccc4c3n2CCNC4=O)cc1` (10 µM): the morphology score in test [1] came to 0.092. Moreover, the SARS-CoV-2 infection rate in test [2] was 97.5% (inactive).

The compound `CCCCCCCCCCCCCCCCCCN(CCCCCCCCCCCCCCCCCC)CCCN(CCO)CCO` [avridine] (10 µM) returned a morphology score in test [1] of 0.0689. Moreover, in test [2], the SARS-CoV-2 infection rate was 102% (inactive).

`C[C@H](Nc1ncnc2[nH]cnc12)c1cc2ccc(F)cc2nc1-c1ccccn1` (10 µM) had a morphology score in test [1] of 0.0578. The SARS-CoV-2 infection rate in test [2] is 114% (inactive).

For `C=C[C@H]1CN2CC[C@H]1CC2C(OC(=O)OCC)c1ccnc2ccc(OC)cc12` (stereo in doubt) [quinine-ethyl-carbonate] (10 µM), in test [1], the morphology score came out at 0.215. Also, in test [2], the SARS-CoV-2 infection rate was 99% (inactive).

Compound `O=C(O)c1ccc(-n2nc(-c3ccccc3O)nc2-c2ccccc2O)cc1` [deferasirox] (0.833333 µM) gave a morphology score in test [1] of 0.0304. In addition, the SARS-CoV-2 infection rate in test [2] is 114% (inactive).

On to `NS(=O)(=O)c1ccc2c(c1)C1C=CCC1C(c1ccc(Br)cc1)N2` (stereo not given) (10 µM), for which the morphology score in test [1] was -0.0557. Moreover, in test [2], the SARS-CoV-2 infection rate was 95% (inactive).

In the case of `CN1CCCCC1Cn1cc(C(=O)c2cc([N+](=O)[O-])ccc2I)c2ccccc21` (stereo not given) (10 µM), the morphology score in test [1] stood at 0.612. Also, the SARS-CoV-2 infection rate in test [2] was 72.5% (inactive).

In the case of `C[C@@H]1CN(CCCn2c3ccccc3c3ccccc32)C[C@H](C)N1` [rimcazole] (10 µM), the morphology score in test [1] is 0.623. Further, the SARS-CoV-2 infection rate in test [2] is 19.5% (active).

In the case of `CCOC(=O)C1=C[C@]2(CC)CCCN3CCc4c(n1c1ccccc41)[C@@H]32` [vinpocetine] (10 µM), the morphology score in test [1] is 0.176. The SARS-CoV-2 infection rate in test [2] was 102% (inactive).

Compound `Cc1cc(-n2c(=O)[nH]c(=O)n(C)c2=O)ccc1Oc1ccc(SC(F)(F)F)cc1` [toltrazuril] (10 µM) returned a morphology score in test [1] of 0.184. The SARS-CoV-2 infection rate in test [2] is 107% (inactive).

`COC(=O)C(c1ccccc1)C1CCCCN1` (stereo not given) (10 µM) displayed a morphology score in test [1] of 0.0486. In addition, the SARS-CoV-2 infection rate in test [2] is 114% (inactive).

Take `N[C@@H]1CN(c2c(F)cc3c(=O)c(C(=O)O)cn([C@@H]4C[C@@H]4F)c3c2Cl)CC12CC2` [sitafloxacin] (10 µM): in test [1], the morphology score was -0.0334. Moreover, the SARS-CoV-2 infection rate in test [2] was 106% (inactive).

Compound `Nc1ccn([C@H]2CO[C@@H](CO)S2)c(=O)n1` [apricitabine] (10 µM) showed a morphology score in test [1] of 0.071. In addition, the SARS-CoV-2 infection rate in test [2] is 108% (inactive).

In test [1], `Cc1cccc(Nc2ccccc2C(=O)O)c1C` [mefenamic-acid] (10 µM) gave a morphology score of 0.0628. Moreover, the SARS-CoV-2 infection rate in test [2] is 99.5% (inactive).

`CC(NC(C)(C)C)C(=O)c1cccc(Cl)c1` (stereo not given) [bupropion] (10 µM) showed a morphology score in test [1] of 0.00981. Further, in test [2], the SARS-CoV-2 infection rate was 96.5% (inactive).

On to `O=C(O)CCc1nc(-c2ccccc2)c(-c2ccccc2)o1` [oxaprozin] (10 µM), for which the morphology score in test [1] is -0.00592. Also, in test [2], the SARS-CoV-2 infection rate was 116% (inactive).

As for `CCC(=O)OCC(=O)[C@@]1(OC(=O)CC)[C@@H](C)C[C@H]2[C@@H]3CCC4=CC(=O)C=C[C@]4(C)[C@@]3(F)[C@@H](O)C[C@@]21C` (10 µM), in test [1], the morphology score was found to be 0.138. The SARS-CoV-2 infection rate in test [2] is 104% (inactive).

Take `CSc1ccc(OCc2ncc([N+](=O)[O-])n2C)cc1` [fexinidazole] (10 µM): in test [1], the morphology score was -0.0351. Moreover, the SARS-CoV-2 infection rate in test [2] is 114% (inactive).

Turning to `O=C(Nc1ccc(CN2CCOCC2)cc1)c1ccc(-c2cccc(Cl)c2)o1` (10 µM), the morphology score in test [1] was 0.194. Moreover, the SARS-CoV-2 infection rate in test [2] is 110% (inactive).

Regarding `C[Se]C[C@H](N)C(=O)O` [Se-methylselenocysteine] (10 µM), the morphology score in test [1] came to 0.107. Further, the SARS-CoV-2 infection rate in test [2] is 102% (inactive).
